# Screening results as filed in PubChem BioAssay.
# Shown are actives, neighbours in structure and some others; about 19% of the full set was active somewhere.
# TDP1 cell CPT – DT40-hTDP1 cell growth loss with CPT; hit rate 12% among 420,000; chicken DT40 Tdp1-/-;hTDP1 cells + 20 nM CPT, ATP luminescence, 48 h; Potency, µM (titrated, usually from 46.2 µM), for inactives: at the highest dose activity change, negative = growth inhibition, usual class: inhibitors; note: potency is the fitted concentration of half-maximal effect; nearly all actives have a fitted effect of over 55% in size
#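 Chicken DT40 Tdp1-/- cells complemented with human TDP1, 400 cells/well, exposed to compounds plus 20 nM camptothecin for at least 48 h at 37 C; viability read as ATP content by CellTiter-Glo luminescence.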
# TDP1 cell noCPT – qHTS for Inhibitors of human tyrosyl-DNA phosphodiesterase 1 (TDP1): qHTS in cells in absence of CPT. DT40 Tdp1-/- hTDP1 cells, no CPT, ATP luminescence, 48 h. hit rate 15% among 420,000. AID 686978, 2013. Potency, µM (highest dose often 46.2 µM), for inactives: top-dose activity change, negative = growth inhibition, most hits filed as inhibitors; note: potency is the fitted concentration of half-maximal effect; nearly all actives have a fitted effect of over 55% in size
#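 Growth of hTDP1-complemented DT40 Tdp1-knockout cells is measured by ATP luminescence after at least 48 hr compound exposure at 37 °C, with DMSO substituting for the 20 nM CPT used in the parallel screen.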
# IL-1B inflam inh – inflammasome signaling inhibition, IL-1 beta readout; THP-1 LPS/ATP IL-1B secretion, AlphaLISA, 16 h; hits give low values; activity change, % at 57.5 µM; hit rate 4.7% among 360,000; AID 743279; in the data active = activity change below about -50%; inconclusive = mostly about -30% to -49%
#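 Secreted IL-1B measured by AlphaLISA bead assay after 16 h compound exposure of THP-1 cells; compounds (final up to 57.5 uM) added 1 h before LPS (250 ng/mL) and ATP (1.25 mM) stimulation; lower signal means less secretion.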
# Giardia kill – kills Giardia lamblia; Giardia lamblia trophozoite viability; activity change, % at 7.66 µM, hits read low; hit rate 0.15% among 340,000; in the data active = activity change below about -80%; inconclusive = between about -30% and that limit;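 note: parasites exposed to compound for two days anaerobically before the ATP read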
#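 Luminescence from cellular ATP indicates surviving trophozoites (100 cells/well) following 48 hrs anaerobic compound treatment at 37 deg C; signal develops 15-30 min at room temperature.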
# ELG1 DNA repair – ELG1-dependent DNA repair inhibition; HEK293T ELG1-luciferase reporter, luminescence, 16 h; DNA damage induced by 5-fluorouridine; Potency, µM (doses to about 46.1 µM), without a hit: top-dose activity change, negative = inhibition, hits mostly inhibitors; hit rate 2.3% among 330,000; note: potency is the fitted concentration of half-maximal effect; nearly all actives have a fitted effect of over 55% in size
#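 5-Fluorouridine DNA damage + compound/DMSO, 2,000 cells/well, 16 h, 37 °C/5% CO2. ONE-Glo, 30 min RT, luminescence. Readout = decrease in reporter signal.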
# TDP1 block – inhibitors of human tyrosyl-DNA phosphodiesterase TDP1 | recombinant TDP1, AlphaScreen DNA substrate cleavage | Potency, µM (titrated, usually from 130 µM), inactives show at the top dose activity change, negative = inhibition, actives largely listed as inhibitors | hit rate 0.28% among 350,000; note: potency is the fitted concentration of half-maximal effect; nearly all actives have a fitted effect of over 40% in size
# Target sequence (Q9NUW8 whole entry, looked up): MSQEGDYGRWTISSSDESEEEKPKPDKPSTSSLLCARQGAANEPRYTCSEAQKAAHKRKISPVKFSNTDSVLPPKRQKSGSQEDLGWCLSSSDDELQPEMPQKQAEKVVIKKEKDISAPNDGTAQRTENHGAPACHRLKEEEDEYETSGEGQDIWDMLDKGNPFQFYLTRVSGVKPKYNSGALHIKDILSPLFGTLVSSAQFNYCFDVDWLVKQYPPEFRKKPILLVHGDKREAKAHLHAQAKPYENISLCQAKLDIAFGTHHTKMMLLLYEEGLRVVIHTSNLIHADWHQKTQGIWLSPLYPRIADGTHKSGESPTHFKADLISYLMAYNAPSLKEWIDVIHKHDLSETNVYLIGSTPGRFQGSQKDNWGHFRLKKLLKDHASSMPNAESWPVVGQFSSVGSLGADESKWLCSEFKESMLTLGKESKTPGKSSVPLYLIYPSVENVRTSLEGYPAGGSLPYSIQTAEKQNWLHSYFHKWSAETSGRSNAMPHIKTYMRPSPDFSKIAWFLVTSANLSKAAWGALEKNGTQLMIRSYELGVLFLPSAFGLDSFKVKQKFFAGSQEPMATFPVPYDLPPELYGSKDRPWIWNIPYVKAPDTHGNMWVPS
#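 AlphaScreen read-out: signal falls as enzyme removes the 3' tyrosine-FITC from a 5'-biotinylated DNA oligo (15 nM, 5 min, RT). Enzyme was E. coli-made recombinant Tdp1 at 1 nM, exposed to compound for 15 min beforehand; beads 10 ug/ml, 10 min.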
# The depositor's hits bear a star; ? = inconclusive; . = no result given; [ ] = remark or other dose. Unless noted, calls come from the whole dose curve; as a rule, active = well fitted curve in the direction sought with a large enough effect; inconclusive = small, poorly fitted or top-dose-only effect, or another doubt; inactive = no such curve, though single readings can be large; an effect the other way counts as inactive or inconclusive. % is set by controls: 0 for no effect and ±100 for the full control effect.
SMILES,TDP1 cell CPT,TDP1 cell noCPT,IL-1B inflam inh,Giardia kill,ELG1 DNA repair,TDP1 block
N#Cc1ccc(-c2nc3ccc(Cl)cn3c2Cc2ccccc2)cc1,21µM*,?,-14,.,.,.
CCN(CC)CCn1c2ccccc2c2cnc(N=CN(C)C)c(C#N)c21,16µM*,16µM*,.,14,-14%,-8%
O=C(NC1CC2CCCC(C1)N2Cc1ccco1)NC12CC3CC(CC(C3)C1)C2 (stereo not drawn),21µM*,18µM*,-4,-8,-2%,4%
Cc1ccc(C(=O)NNC(=O)CSc2nnc3c(n2)[nH]c2ccc(C)cc23)cc1,?,18µM*,31,3,27%,2%
Cc1ccccc1C(=O)c1cccn1CC(=O)NCCCN1CCCCC1,-11%,11%,-11,9,16%,1%
COc1ccc(-c2noc(N3CCC(C(=O)Nc4ccccc4F)CC3)n2)cc1,-16%,-4%,21,?,17%,.
Cc1ccccc1C(=O)Nc1ccc(N2CCN(C(=O)c3ccco3)CC2)cc1,-16%,?,?,-3,-19%,9%
CCOC(=O)c1cnc2c(C)cccc2c1Nc1cccc(C(=O)O)c1,1%,19%,55,-18,7%,.
Cc1ccc(CN2C(=O)C(Cc3ccccc3)Nc3ncnc(N4CCN(c5ccccc5)CC4)c32)cc1 (stereo not drawn),?,?,-17,-13,-14%,4%
COc1ccc(CCNC(=O)c2ccc3c(=O)n4c(nc3c2)CCC4)cc1OC,1%,-12%,28,-23,1%,7%
Cc1ccc2cc(C(c3nnnn3CC3CCCO3)N3CCc4ccccc4C3)c(=O)[nH]c2c1 (stereo not drawn),-29%,?,-22,2,4%,5%
O=C(CSc1nc2c([nH]c3ccccc32)c(=O)n1-c1ccc(Cl)cc1)NCc1ccccc1,?,?,.,.,.,3%
Cc1ccc(S(=O)(=O)N2[C@@H](c3ccc(C(C)(C)C)cc3)C(C(=O)O)=CC[C@H]2c2ccc(C(C)C)cc2)cc1,?,?,-7,-16,16µM*,-19%
CCOc1cc(/C=C2\SC(=NC)N(C)C2=O)cc(Cl)c1OC(C)=O,?,?,3,21,-1%,.
COC(=O)c1ccc(Cn2nc(-c3cc(C)ccc3C)ccc2=O)cc1,-28%,?,12,5,-16%,.
O=C(O)c1ccccc1C(=O)N1CCN(Cc2ccc3c(c2)OCO3)CC1,10%,24%,29,2,9%,.
COc1ccc(Cl)cc1S(=O)(=O)Nc1cccc(-c2ccc(N3CCCC3)nn2)c1,-19%,-16%,.,.,.,2%
O=C(NCC(c1ccco1)N1CCc2ccccc2C1)c1ccc([N+](=O)[O-])cc1 (stereo not drawn),?,23µM*,3,-8,?,0%
CCC(C)c1ccc(S(=O)(=O)Nc2cccnc2)cc1 (stereo not drawn),?,29µM*,34,30,?,.
COc1cccc(NC(=O)C2COc3ccccc3O2)c1 (stereo not drawn),-26%,?,-11,25,?,.
CCOc1ccc(Nc2nc3ccccc3c3nnc(CC)n23)cc1,15µM*,10µM*,.,.,.,-2%
O=C(NCC(c1cccnc1)N1CCc2ccccc2C1)c1ccc(F)c(F)c1 (stereo not drawn),8.2µM*,7.3µM*,.,.,.,1%
COc1ccc(NC(=O)c2ccco2)cc1NC(=O)COc1ccccc1[N+](=O)[O-],-13%,-16%,18,-19,22%,.
CCOC(=O)C1(CCOc2ccccc2)CCN(Cc2ccc(OCC)c(CO)c2)CC1,15µM*,18µM*,-24,?,.,.
CNc1ccc(/C=C/C(=O)c2ccc(C)cc2)cc1[N+](=O)[O-],?,?,-11,-4,?,5%
SMILES,TDP1 cell CPT,TDP1 cell noCPT,IL-1B inflam inh,Giardia kill,ELG1 DNA repair,TDP1 block
O=C(Nc1nnc(SCc2ccc(Cl)cc2)s1)C1CC(=O)N(Cc2ccccc2)C1 (stereo not drawn),?,?,21,6,-16%,5%
CCOc1ccccc1N(CC)C(=O)Cn1ncc2c1-c1ccccc1OC2,21µM*,16µM*,.,.,.,5%
COc1ccc(-c2nc3ccc(NS(C)(=O)=O)cc3o2)cc1,-10%,-16%,.,.,.,-11%
O=C(/C=C/c1ccccn1)NCC1Cc2cccc(-c3ncccn3)c2O1 (stereo not drawn),2%,-12%,.,.,.,.
Cc1c(NS(=O)(=O)c2cc(C(=O)NCc3cccnc3)ccc2Cl)c(=O)n(-c2ccccc2)n1C,20%,9%,25,-11,-3%,0%
O=C(c1ccc(Cn2c(=S)[nH]c3cc4c(cc3c2=O)OCO4)cc1)N1CCN(c2ncccn2)CC1,.,.,.,.,7.3µM*,5%
Cc1ccc(C)c(N2CCN(C(=O)c3ccccc3Br)CC2)c1,21µM*,16µM*,?,-12,13%,5%
Cc1nc2c3ccccc3n(Cc3ccccc3F)c2s1,?,?,49,14,?,1%
Cc1ccc(C[n+]2cccc(-c3ccccc3)c2)c(C)c1,1.2µM*,0.73µM*,-58*,8,-20%,5%
Cc1onc(-c2c(F)cccc2Cl)c1C(=O)N1CCN(c2ncc(Br)cn2)CC1,-27%,?,-1,12,13µM*,-3%
CCOC(=O)N1CCN(C(=O)c2ccc3c(c2)N(Cc2cccc(Cl)c2)C(=O)c2ccccc2S3=O)CC1 (stereo not drawn),16µM*,26µM*,-23,-4,?,2%
CC(=O)c1ccc(O)c(CSC2=NCCS2)c1,19%,-23%,0,2,7%,1%
Cc1ccc(OCC(=O)Nc2ccc3c(c2)nc(CCNC(=O)c2ccco2)n3C)cc1,?,?,.,.,.,5%
NS(=O)(=O)c1ccc(NC(=O)COC(=O)c2cnc(Cl)c(Cl)c2)cc1,-9%,-19%,-75*,-7,17%,3%
COc1ccc(NC(=S)/N=C(\N)Nc2nc(C)c3ccc(C)cc3n2)cc1,18µM*,?,0,10,?,5%
Cc1ccc(-c2nnc(N3CCCCC3)c3ccccc23)cc1S(=O)(=O)N(C)C,23µM*,?,-57*,-7,-11%,4%
N#Cc1ccc(/C=N/NC(=O)c2cc(-c3cccs3)nc3ccccc23)cc1,9.2µM*,21µM*,7,5,-20%,5%
COc1cccc(N(CC(=O)N/N=C(\C)c2cccs2)S(C)(=O)=O)c1,0%,-25%,-7,4,-3%,-6%
CC(C)(C)OC(=O)N1CCC(c2c(C(=O)NCCN3CCc4ccccc4C3)cnn2-c2ccc(F)cc2F)CC1,21µM*,12µM*,.,.,.,-1%
